Bioassay records: PubChem BioAssay, several laboratories
Autofluor counter = compound fluorescence in toxin protease inhibitor counterscreen; 360,000 tested, 3.1% active; fluorescence intensity (test concentration not listed); AID 624483; compound autofluorescence counterscreen, microsphere flow cytometry; stronger effect = higher value; in the data active means fluorescence intensity above about 16000; inconclusive means no clear call, values can overlap the other calls
BoNT-A LC inh2 = inhibitors of Botulinum neurotoxin A light chain protease; multiplex microsphere protease substrate cleavage, flow cytometry; inhibition, % at 10 µM; 360,000 tested, 0.17% active; further: plate controls were buffer without enzyme for full effect and enzyme alone for no effect
Anthrax LF inh2 = inhibitors of Bacillus anthracis lethal factor protease | P15917 | multiplex microsphere protease cleavage assay, LF | inhibition, % at 10 µM | 360,000 tested, 0.12% active; further: plate controls were buffer without enzyme for full effect and enzyme alone for no effect
PfHsp40 rescue = compounds rescuing yeast from Plasmodium falciparum HSP40 toxicity; 340,000 tested, 0.68% active; AID 504582; S. cerevisiae expressing PfHsp40, growth rescue, ATP luminescence; growth rescue, % at 12.5 µM; in the data active means growth rescue above about 28%, passing the limit was not always enough; inconclusive means no clear call, values can overlap the other calls;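 further: yeast W303a lacking pdr1 and pdr3 grown in galactose medium; growth measured after three days at 30 °C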
BoNT-F LC inh = inhibitors of Botulinum neurotoxin F light chain protease; Multiplex microsphere protease cleavage assay, flow cytometry; inhibition, % at 10 µM; 360,000 tested, 0.22% active; AID 588497; in the data active means inhibition above about 35%, passing the limit was not always enough; inconclusive means no clear call, values can overlap the other calls; further: plate controls were buffer without enzyme for full effect and enzyme alone for no effect
MazF activator = MazEF (E. coli) toxin RNase activation; 350,000 tested, 0.32% active; activation, % at 20 µM; FAM/BHQ RNA-DNA oligo cleavage fluorescence, 5 h; in the data active means activation above about 50%
* = called active by the depositor; ? = inconclusive; · = no result given. The list is not random: actives were taken first. Their share in the collection is about 4.3%. Unless noted, no stated cut-off is given here; in the data, active means inhibition above about 30%; inconclusive means no clear call, values can overlap the other calls; inactive means below that.

SMILES	Autofluor counter	BoNT-A LC inh2	Anthrax LF inh2	PfHsp40 rescue	BoNT-F LC inh	MazF activator
CCc1ccc(N2C(=O)CC(N3CCN(Cc4ccc5c(c4)OCO5)CC3)C2=O)cc1 (stereo not drawn)	4145	-1	-3	-2	2	2
COc1ccc(N(CC(=O)NCCC2=CCCCC2)S(C)(=O)=O)cc1OC	22438*	3	0	0	7	-4
CSc1nc2ccccc2c(=O)n1-c1cccnc1	5467	0	0	9	-7	5
COCCn1c(SCc2nc3ccccc3c(=O)[nH]2)nnc1-c1ccncc1	16786*	?	-2	0	-2	7
COCCNC(=O)c1ccc2c(c1)nc(C)n2-c1cccc(Cl)c1	3878	-1	-16	0	6	-4
O=C(C1CCN(S(=O)(=O)N2CCC3(CC2)OCCO3)CC1)N1CCOCC1	9675	1	-4	-1	0	10
C=CCN=C(NC#N)SCC(=O)NCc1ccccc1	4977	1	-2	-2	-8	5
COc1ccc2[nH]c(=O)c(CN(CCc3ccccc3)C(C)=O)cc2c1	22156*	2	0	1	3	9
CCCS(=O)(=O)NCc1cn2cccc(C)c2n1	9905	-2	-3	-2	-16	2
COc1ccc2occ(C(=O)c3ccc(N)cc3)c2c1	4625	-2	-2	-1	?	3
O=c1[nH]c(=O)n(Cc2ccco2)c2c1C(C(F)(F)F)(C(F)(F)F)N=C(C1CCCCC1)N2	20476*	2	-15	0	2	3
Cc1ccc(NC(=O)c2cccc(S(=O)(=O)N(C)C3CCCCC3)c2)nc1	6145	-1	-3	50*	-2	-2
Cn1cncc1C#Cc1ccc2cc(CCO)oc(=O)c2c1	3667	0	6	67*	5	7
Cc1cc(NC(=O)C2CC(=O)N(c3ccccc3)C2)no1 (stereo not drawn)	2556	-1	-1	-1	-2	-4
CCN1C[C@@H]2[C@@H]3C(=O)N(C)C(=O)[C@@H]3[C@](C)(C1=O)N2C(=O)c1ccc(C)cc1	3735	0	-1	-1	1	3
O=C(CC1C[C@H](C(=O)N2CCOCC2)[C@@]2(CCC3CCCC3)c3[nH]c4ccccc4c3CCN2C1=O)NCC12CC3CC(CC(C3)C1)C2 (stereo partly drawn)	3713	0	0	-2	-2	-6
Cc1ccc(OCC(=O)Oc2c(C)cccc2C)cc1C	2989	-3	2	1	-7	-18
CNC(=O)COC(=O)c1cc2c(C)nn(-c3ccc(F)cc3)c2s1	16925*	-1	-1	-1	-3	-2
c1ccc(CNn2nnnc2-c2ccccc2)cc1	19323*	1	1	1	0	0
O=C(NC1CCCC1)c1cnn2c(C(F)(F)F)cc(-c3ccco3)nc12	20185*	2	-1	1	2	7
CC(=O)Nc1ccc(NC(=O)CCCCCN2C(=O)c3ccccc3C2=O)cc1	18712*	4	-6	0	4	0
COc1cc(CN2CCN(c3cccc(Cl)c3)CC2)cc(OC)c1OC	25470*	-6	-2	1	-7	-3
O=P(Nc1ccccc1Cl)(c1ccccc1)c1nc2c(s1)CCCC2 (stereo not drawn)	17289*	-3	-2	-1	-9	5
Cc1ccc(NC(=O)c2c(C(F)(F)F)nn(C)c2Cl)cc1C	19260*	?	3	0	3	0
COc1ccc(N(C)S(=O)(=O)c2cccc3cccnc23)c(OC)c1	16783*	-1	-1	-1	1	9
SMILES	Autofluor counter	BoNT-A LC inh2	Anthrax LF inh2	PfHsp40 rescue	BoNT-F LC inh	MazF activator
COc1cc(C2Nc3ccc4ncccc4c3C3=C2C(=O)CCC3)cc(OC)c1O (stereo not drawn)	2600	0	-1	0	-11	0
Cc1cc(C)c(-c2cc(C(=O)Nc3c(C)n(C)n(-c4ccccc4)c3=O)[nH]n2)c(O)c1	6031	0	0	0	-4	8
COc1ccc(/C=C/C(=O)OCC(=O)NC2CCCC2)cc1OC	3608	0	1	4	-8	0
COc1cccc(CC2(CO)CCCN(Cc3ccc4c(c3)OCCO4)C2)c1 (stereo not drawn)	5477	-2	-3	-1	-9	-2
CC(=O)c1cnc2nc(SCc3ccccc3C)nn2c1C	4121	-4	-18	-2	8	0
O=C(C1=NN[C@@H]2C(=O)N(c3cccc(F)c3)C(=O)[C@H]12)c1ccc2ccccc2n1	2157	1	-3	0	-2	73*
Cc1ccc(OCCn2c(C)c(/C=N/n3cnnc3)c3ccccc32)cc1	3679	2	8	-1	?	49
Cn1c2cc(C#N)sc2c2cnn(Cc3ccc(F)cc3)c(=O)c21	3878	0	-4	0	-6	0
O=C(CCCn1nnnc1CN1CCOCC1)N1CCC(c2ccccc2Cl)C1 (stereo not drawn)	5843	-2	-2	0	1	-1
CN(Cc1ccccc1)C(=O)CN1C(=O)C2C3C=CC(C3)C2C1=O (stereo not drawn)	21276*	-4	-2	0	-5	7
O=C(c1ccco1)N1CCN(Cc2nc3ccccc3c(=O)n2-c2ccc(F)cc2)CC1	22917*	1	-9	1	-1	8
COc1ccc(CN2C(=O)c3cccnc3C2Nc2ccc(OC)c(Cl)c2)cc1 (stereo not drawn)	22056*	?	0	-1	2	9
CN(C(=O)CSc1nncn1C)C1CCCN(Cc2ccccc2F)C1 (stereo not drawn)	5917	2	3	-1	3	4
CCOC(=O)C1(CCOc2ccccc2)CCN(Cc2ccc(-n3cccn3)cc2)CC1	3544	-2	-5	0	-3	-8
CC1(C(=O)NC2CCCC2)CCC(=O)N1Cc1ccc2c(c1)OCO2 (stereo not drawn)	25159*	-4	-3	-1	-7	4
COc1ccc(NC(=O)C2CCCN(c3cc(C)nc4ncnn34)C2)cc1 (stereo not drawn)	3379	0	-3	0	4	7
Cc1cccc(-c2nc(=S)c3c(n2Cc2ccco2)CCCC3)c1	22703*	3	-10	1	1	2
CC(C)C(c1nnnn1C(C)(C)C)N1CCC(Cc2ccccc2)CC1 (stereo not drawn)	18261*	?	?	1	?	-21
CCc1cccc(NC(=O)C2CCCN2S(=O)(=O)c2cccc3cccnc23)c1 (stereo not drawn)	4092	2	0	2	0	3
CC12CC(NC(=O)N1c1cccc(C(=O)Nc3ncn[nH]3)c1)c1ccccc1O2 (stereo not drawn)	3858	1	1	-2	11	59*
COc1ccc(/C=C/C(=O)NCCCNC(=O)/C=C/c2ccc(OC)c(OC)c2)cc1OC	5572	0	-2	0	-4	5
Cc1ccc2nc(C(F)(F)F)c(C#N)c(N)c2c1	23566*	?	-1	10	0	4
